What was measured:
[1] = target: T1, Aurora kinase A (Homo sapiens) (UniProt O14965); conditions: at 1 µM;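 also: values are mean percent inhibition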
T1 sequence (whole entry): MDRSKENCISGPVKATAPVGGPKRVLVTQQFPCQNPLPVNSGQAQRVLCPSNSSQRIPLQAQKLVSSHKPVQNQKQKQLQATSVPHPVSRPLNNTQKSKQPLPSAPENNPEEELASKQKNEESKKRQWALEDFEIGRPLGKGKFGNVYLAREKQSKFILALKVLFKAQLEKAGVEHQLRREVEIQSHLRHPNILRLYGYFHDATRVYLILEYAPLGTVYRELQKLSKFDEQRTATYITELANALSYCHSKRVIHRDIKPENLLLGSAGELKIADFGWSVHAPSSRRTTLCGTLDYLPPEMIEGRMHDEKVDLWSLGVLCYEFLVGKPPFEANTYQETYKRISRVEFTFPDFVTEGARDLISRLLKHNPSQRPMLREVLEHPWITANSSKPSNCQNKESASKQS

[2] = target: Aurora kinase B (Homo sapiens) (UniProt Q96GD4); conditions: at 0.1 µM
[3] = target: Aurora kinase B (Homo sapiens) (UniProt Q96GD4); conditions: at 1 µM
[4] = target: T2, Aurora kinase C (Homo sapiens) (UniProt Q9UQB9); conditions: at 0.1 µM
T2 sequence (whole entry): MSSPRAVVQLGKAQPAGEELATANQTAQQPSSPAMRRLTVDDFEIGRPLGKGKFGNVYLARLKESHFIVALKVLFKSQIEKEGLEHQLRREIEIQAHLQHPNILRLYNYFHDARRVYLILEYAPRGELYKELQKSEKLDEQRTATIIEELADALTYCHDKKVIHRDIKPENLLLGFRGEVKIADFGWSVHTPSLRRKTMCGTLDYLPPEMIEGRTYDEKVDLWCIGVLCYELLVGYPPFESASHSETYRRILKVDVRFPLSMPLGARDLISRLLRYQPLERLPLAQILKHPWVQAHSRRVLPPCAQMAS

[5] = target: T2, Aurora kinase C (Homo sapiens); conditions: at 1 µM
[6] = target: Serine/threonine-protein kinase 10 (Homo sapiens) (UniProt O94804); conditions: at 0.1 µM
[7] = target: Serine/threonine-protein kinase 10 (Homo sapiens) (UniProt O94804); conditions: at 1 µM
[8] = target: T3, Mitogen-activated protein kinase kinase kinase kinase 2 (Homo sapiens) (UniProt Q12851); conditions: at 0.1 µM
T3 sequence (whole entry): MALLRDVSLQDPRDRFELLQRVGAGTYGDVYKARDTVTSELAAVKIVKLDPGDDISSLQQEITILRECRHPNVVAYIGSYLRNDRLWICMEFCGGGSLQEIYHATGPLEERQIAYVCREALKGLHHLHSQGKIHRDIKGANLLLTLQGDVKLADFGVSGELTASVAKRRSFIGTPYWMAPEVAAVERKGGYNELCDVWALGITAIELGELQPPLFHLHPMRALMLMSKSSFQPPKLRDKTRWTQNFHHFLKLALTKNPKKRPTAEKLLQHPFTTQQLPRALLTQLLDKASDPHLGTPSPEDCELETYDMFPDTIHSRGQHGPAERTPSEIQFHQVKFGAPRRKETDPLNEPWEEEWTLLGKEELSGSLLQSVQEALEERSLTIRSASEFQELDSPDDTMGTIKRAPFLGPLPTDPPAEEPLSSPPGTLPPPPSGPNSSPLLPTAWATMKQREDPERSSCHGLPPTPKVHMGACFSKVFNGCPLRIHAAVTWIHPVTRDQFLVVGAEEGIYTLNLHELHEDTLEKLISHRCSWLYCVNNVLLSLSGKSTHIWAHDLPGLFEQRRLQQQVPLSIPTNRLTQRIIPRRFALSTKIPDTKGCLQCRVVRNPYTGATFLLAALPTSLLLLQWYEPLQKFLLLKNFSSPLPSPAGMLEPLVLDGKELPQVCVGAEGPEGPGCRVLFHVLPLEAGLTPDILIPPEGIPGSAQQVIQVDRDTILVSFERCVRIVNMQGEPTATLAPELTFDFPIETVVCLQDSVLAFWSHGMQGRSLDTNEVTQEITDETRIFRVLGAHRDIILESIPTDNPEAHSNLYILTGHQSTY

[9] = target: T3, Mitogen-activated protein kinase kinase kinase kinase 2 (Homo sapiens); conditions: at 1 µM
[10] = target: Mitogen-activated protein kinase kinase kinase kinase 4 (Homo sapiens) (UniProt O95819); conditions: at 0.1 µM
Sequence of Mitogen-activated protein kinase kinase kinase kinase 4 (Homo sapiens) (O95819 2-1239 limits assumed): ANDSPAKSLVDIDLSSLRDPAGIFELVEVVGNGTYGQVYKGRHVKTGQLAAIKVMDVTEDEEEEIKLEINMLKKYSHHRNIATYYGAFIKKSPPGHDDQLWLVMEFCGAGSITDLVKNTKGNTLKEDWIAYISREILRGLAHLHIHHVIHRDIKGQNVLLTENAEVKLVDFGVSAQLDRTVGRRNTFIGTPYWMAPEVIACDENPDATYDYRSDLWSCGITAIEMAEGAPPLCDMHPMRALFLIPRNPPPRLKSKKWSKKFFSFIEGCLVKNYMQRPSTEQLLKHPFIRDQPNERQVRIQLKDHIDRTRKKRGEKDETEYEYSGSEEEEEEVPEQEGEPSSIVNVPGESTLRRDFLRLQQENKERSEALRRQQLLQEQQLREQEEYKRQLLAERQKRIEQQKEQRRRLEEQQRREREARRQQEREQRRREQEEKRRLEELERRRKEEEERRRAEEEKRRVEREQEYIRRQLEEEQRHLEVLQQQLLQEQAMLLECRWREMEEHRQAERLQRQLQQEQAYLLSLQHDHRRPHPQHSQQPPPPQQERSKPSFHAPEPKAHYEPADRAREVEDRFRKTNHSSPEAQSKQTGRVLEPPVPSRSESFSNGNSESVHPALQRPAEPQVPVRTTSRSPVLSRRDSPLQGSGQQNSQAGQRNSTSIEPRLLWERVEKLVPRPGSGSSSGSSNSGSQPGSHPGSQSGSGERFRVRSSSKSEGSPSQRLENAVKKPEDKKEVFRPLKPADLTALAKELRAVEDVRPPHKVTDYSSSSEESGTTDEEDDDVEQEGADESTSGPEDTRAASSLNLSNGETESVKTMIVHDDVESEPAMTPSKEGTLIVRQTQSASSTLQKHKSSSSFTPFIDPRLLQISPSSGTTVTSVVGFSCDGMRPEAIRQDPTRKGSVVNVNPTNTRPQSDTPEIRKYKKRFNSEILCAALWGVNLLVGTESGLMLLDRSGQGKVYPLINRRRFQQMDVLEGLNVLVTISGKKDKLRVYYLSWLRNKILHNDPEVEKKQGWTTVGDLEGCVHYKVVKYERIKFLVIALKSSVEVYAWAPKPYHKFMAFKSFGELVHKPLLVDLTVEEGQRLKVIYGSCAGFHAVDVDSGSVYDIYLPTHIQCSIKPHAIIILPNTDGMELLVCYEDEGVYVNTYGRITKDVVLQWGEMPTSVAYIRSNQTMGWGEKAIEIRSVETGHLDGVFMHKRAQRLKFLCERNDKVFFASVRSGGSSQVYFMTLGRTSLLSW

Sequence of Aurora kinase B (Homo sapiens) (Q96GD4 whole entry): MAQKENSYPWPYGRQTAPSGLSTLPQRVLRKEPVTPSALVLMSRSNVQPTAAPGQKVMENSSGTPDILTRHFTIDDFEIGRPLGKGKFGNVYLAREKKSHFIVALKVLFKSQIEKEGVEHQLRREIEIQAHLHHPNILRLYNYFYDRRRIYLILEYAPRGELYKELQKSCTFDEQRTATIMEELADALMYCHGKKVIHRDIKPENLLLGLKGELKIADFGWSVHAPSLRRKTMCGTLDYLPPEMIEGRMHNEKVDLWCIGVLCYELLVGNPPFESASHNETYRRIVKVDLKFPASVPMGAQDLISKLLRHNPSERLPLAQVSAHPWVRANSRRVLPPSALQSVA
Sequence of Serine/threonine-protein kinase 10 (Homo sapiens) (O94804 whole entry, looked up): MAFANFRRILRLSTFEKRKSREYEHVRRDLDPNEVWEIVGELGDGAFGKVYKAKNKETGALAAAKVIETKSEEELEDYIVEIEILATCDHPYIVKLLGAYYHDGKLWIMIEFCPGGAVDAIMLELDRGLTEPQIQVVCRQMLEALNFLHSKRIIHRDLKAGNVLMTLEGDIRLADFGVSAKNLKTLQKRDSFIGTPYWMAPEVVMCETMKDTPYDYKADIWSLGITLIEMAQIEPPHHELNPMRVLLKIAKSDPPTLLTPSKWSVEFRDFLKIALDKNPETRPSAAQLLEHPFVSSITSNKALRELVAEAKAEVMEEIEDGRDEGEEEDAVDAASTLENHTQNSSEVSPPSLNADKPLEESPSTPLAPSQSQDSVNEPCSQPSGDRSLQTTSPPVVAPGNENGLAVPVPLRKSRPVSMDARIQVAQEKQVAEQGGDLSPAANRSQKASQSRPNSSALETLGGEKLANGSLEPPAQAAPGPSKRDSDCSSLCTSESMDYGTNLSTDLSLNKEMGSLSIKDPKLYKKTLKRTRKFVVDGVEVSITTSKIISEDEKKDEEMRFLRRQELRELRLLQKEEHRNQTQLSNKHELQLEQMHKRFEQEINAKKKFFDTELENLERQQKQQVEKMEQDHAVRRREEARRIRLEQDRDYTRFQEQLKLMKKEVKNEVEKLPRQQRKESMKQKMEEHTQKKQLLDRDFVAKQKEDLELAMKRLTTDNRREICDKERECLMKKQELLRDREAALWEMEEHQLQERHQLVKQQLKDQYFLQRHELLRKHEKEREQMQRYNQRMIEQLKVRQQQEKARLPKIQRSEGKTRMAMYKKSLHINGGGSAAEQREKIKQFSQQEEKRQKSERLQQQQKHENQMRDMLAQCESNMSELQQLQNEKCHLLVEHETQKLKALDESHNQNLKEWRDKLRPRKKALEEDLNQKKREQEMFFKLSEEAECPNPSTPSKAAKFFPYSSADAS

Structure (SMILES)	inhibition [1] [%]	inhibition [2] [%]	inhibition [3] [%]	inhibition [4] [%]	inhibition [5] [%]	inhibition [6] [%]	inhibition [7] [%]	inhibition [8] [%]	inhibition [9] [%]	inhibition [10] [%]
CC1=C(C(=O)Nc2ccc3[nH]ncc3c2)C(c2ccc(F)cc2)N=C(c2ccc(C(F)(F)F)nc2)N1 (stereo not given)	51	3.38	16.9	3.47	21.3	0.31	2.22	1.59	2.35	2.89
Fc1cccc(COc2ccc(Nc3ncncc3C#Cc3ccccc3)cc2Cl)c1	9	-1.58	6	1.15	-2.38	2.78	11.7	0.81	0.54	6.19
O=C1Nc2ccccc2/C1=C1\CCc2cc(O)ccc21	70.9	44.8	80.5	53.7	93.4	6.67	16.1	12.1	52.6	23.3
Cc1cc(O)cc(C)c1/C=C/c1cncc(C(=O)OC(C)(C)C)c1	14.9	3.41	6.42	0.94	-1.91	5.45	17.5	2.5	7.97	7.27
c1cnn2ncc(-c3ccnc(NCCCN4CCOCC4)n3)c2c1	8.82	2.38	5.43	-0.51	1.86	4.84	1.98	-0.2	1.94	4.7
CC(C)c1ccc(-c2cc(-c3c[nH]nc3-c3ccccn3)ccn2)cc1	3.72	0.9	5.53	1.22	-0.07	0.88	0.62	1.5	3.27	10.9
COC(=O)Nc1nc2ccc(Oc3ccc(NC(=O)Nc4cc(C(F)(F)F)ccc4F)cc3)cc2s1	7.02	5.4	30.8	9.05	50.4	24.5	55.4	10.7	28.6	2.18
COc1ccccc1-c1cc(/C=C2\C(=O)Nc3ncc(Br)cc32)cc(Br)c1O	93	12.4	57.2	7.31	87.5	5.49	5.99	0.42	5.34	5.7
Cn1c(-c2nonc2N)nc2cnccc21	7.19	1.6	4.18	1.42	4.49	4.28	7.08	0.8	6.6	6.14
COc1cc(N2CCN(C(C)C)CC2)ccc1Nc1nc(Nc2cccc(F)c2C(=O)O)c2cc[nH]c2n1	6.46	4.82	5.02	0.7	-0.44	5.69	9.11	0.91	3.18	7.43
Fc1ccc(Nc2nccc(-c3c(-c4ccc(C(F)(F)F)cc4)nn4ncccc34)n2)cc1F	14.1	4.71	4.62	2.92	12.9	3.37	0.68	0.94	1.77	5.44
Cc1c2ccc(N(C)c3ccnc(Nc4cccc(S(N)(=O)=O)c4)n3)cc2nn1C	72.2	12.5	54.2	15.8	81.6	23.4	64.4	7.77	41	11.1
O=C(O[C@H]1CN[C@H](C#Cc2cc3ncnc(Nc4ccc5c(ccn5Cc5cc(F)ccc5F)c4)c3s2)C1)N1CCOCC1	9.24	5.02	8.88	1.44	9.49	8.09	7.76	1.18	2.82	5.04
CNC(=O)c1cncc(/C=C/c2ccccc2C)c1	9.59	3.77	-0.01	2.1	-3.67	6.73	9.43	0.94	2.16	8.34
COc1ccc(Nc2ncc(-c3ccccc3)o2)cc1OC	75.4	8.72	51.1	10.2	82.2	-1.08	11.2	3.92	14.3	8.63

Source: ChEMBL document CHEMBL1961873, “Compounds: GSK PKIS; Assays: Nanosyn kinase panel” (2012)
